Results published in PubChem BioAssay (NCI).
About 83,000 compounds went through this panel and 20% of them were active in at least one assay; those are over-represented in the sample as a whole.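 Single-concentration screen, 48 h exposure, 96-well plates. Endpoint: percent growth. Below 10 = active.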 Values without a mark were called inactive. Activity calls are given as the source filed them.

Tested on: MDA-MB-468 breast
Assay: NCI-60 one-dose screen, 48 h (100 = growth as untreated, 0 = no growth, -100 = all killed)
Settings: 10 µM unless noted

| SMILES | growth |
| --- | --- |
| Cn1c(-c2ccccc2)cc(=O)cc1-c1ccccc1 | 68.7% |
| O=C1SCN(Cc2ccccc2)CN1Cc1ccccc1 | 24.8% |
| CC1=C([Se]CC(OC(=O)[C@@H](CO)NC(=O)OC(C)(C)C)C(=O)NC(C)(C)C)C(=O)c2ccccc2C1=O (stereo not given in full) | -74.2% (active) |
| C=C(C)[C@@H]1CC[C@]2(C#N)CC[C@]3(C)[C@H](CC[C@@H]4[C@@]5(C)CCCNC(C)(C)[C@@H]5CC[C@]43C)[C@@H]12 | 19.3% |
| Cc1nc(NC(=O)N2CCC[C@H]2C(N)=O)sc1-c1ccnc(C(C)(C)C(F)(F)F)c1 | 6.59% (active) |
